# Most compounds without a hit are left out; they make up all but 6.3% or so of the library.
# ATXN2 expr inh = reduces ATXN2 reporter expression in HEK-293 cells | AID 1745845 | 360,000 tested, 0.72% active | Potency, µM (doses to about 57 µM), for inactives: top-dose activity change, negative = inhibition, most hits filed as inhibitors | HEK-293 ATXN2-luciferase reporter, luminescence, 24 h; further: on the % scale 0 is the no-effect control and ±100 the full control effect; nearly all actives have a fitted effect of over 55% in size
#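 ATXN2-luciferase reporter cells (luciferase flanked by upstream and downstream ATXN2 gene portions) were treated 24 h at 37 °C with compounds at up to 57 uM. SteadyGlo luminescence gave expression; GF-AFC fluorescence gave viability.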
# HepG2 tox = kills HepG2 cells in TGF-b inhibitor counter-screen | Potency, µM (highest dose often 46.1 µM), without a hit: top-dose activity change, negative = cytotoxicity, most hits filed as cytotoxic | AID 588856 | 410,000 tested, 0.76% active | HepG2 CAGA-GFP viability, ATP luminescence, 18 h
#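 HepG2 CAGA-GFP cells (1000/well, DMEM with 1% FBS) received compound, then TGF-beta at 500 pg/mL final, and were incubated 18 hours at 37 degrees C. Viability was read by CellTiter-Glo luminescence. Media-only wells were set as complete cell-killing and DMSO as no toxicity.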
# ATXN viability = cell viability loss in ATXN counter-screen; S2 cells (HEK-293 line with an ATXN2-luciferase reporter) viability, CellTiter-Fluor protease fluorescence, 24 h; Potency, µM (doses to about 56.7 µM), hits mostly cytotoxic; 400,000 tested, 0.49% active; AID 651635; further: nearly all actives have a fitted effect of over 40% in size
# VP16 counter = Gal4-VP16 reporter inhibition counter-screen | Drosophila S2 Gal4-VP16 UAS-luciferase, luminescence, 20 h | AID 2546 | Potency, µM (doses to about 53.6 µM), for the others: at the highest dose activity, negative = inhibition, hits mostly inhibitors | 310,000 tested, 3.5% active;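 further: Gal4-VP16 expression switched on by copper sulfate through the metallothionein promoter; on the % scale 0 is the no-effect control and ±100 the full control effect; nearly all actives have a fitted effect of over 50% in size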
# RORgamma inh = blocks mouse ROR gamma transcriptional activity; Drosophila S2 Gal4-RORgamma UAS-luciferase reporter, 20 h; Potency, µM (doses to about 53.6 µM), inactives show at the top dose activity change, negative = inhibition, usual class: inhibitors; AID 2551; 310,000 tested, 5.4% active; further: on the % scale 0 is the no-effect control and ±100 the full control effect; nearly all actives have a fitted effect of over 60% in size
# Target sequence (P51450 whole entry, looked up, the tested form may be a part): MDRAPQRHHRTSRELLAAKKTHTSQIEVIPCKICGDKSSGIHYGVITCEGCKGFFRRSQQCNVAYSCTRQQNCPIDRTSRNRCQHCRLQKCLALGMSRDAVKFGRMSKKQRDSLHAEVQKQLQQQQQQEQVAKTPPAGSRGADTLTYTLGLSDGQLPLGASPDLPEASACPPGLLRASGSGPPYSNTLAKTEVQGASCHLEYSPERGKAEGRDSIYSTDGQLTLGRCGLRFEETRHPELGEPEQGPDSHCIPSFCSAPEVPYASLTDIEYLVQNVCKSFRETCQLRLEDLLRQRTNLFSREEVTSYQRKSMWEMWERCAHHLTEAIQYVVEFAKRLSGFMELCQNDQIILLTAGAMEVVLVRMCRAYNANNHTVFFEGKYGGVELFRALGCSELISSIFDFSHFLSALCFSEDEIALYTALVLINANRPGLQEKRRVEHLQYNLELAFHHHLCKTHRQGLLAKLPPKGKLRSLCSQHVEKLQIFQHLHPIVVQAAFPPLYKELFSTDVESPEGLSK
#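 Stably transfected Drosophila Schneider cells are the test system, with ROR gamma fused to Gal4 and luciferase under UAS control; luminescence is read after 20 hr of 700 uM copper sulfate induction at ambient temperature.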
# TGFb SMAD3 inh = blocks TGF-b signaling | HepG2 CAGA-GFP TGF-b/SMAD3 reporter, GFP fluorescence, 18 h; TGF-beta stimulated, 500 pg/mL final | Potency, µM (titrated, usually from 46.1 µM), for the others: top-dose activity, negative = inhibition, hits mostly inhibitors | 410,000 tested, 1.2% active | AID 588855; further: on the % scale 0 is the no-effect control and ±100 the full control effect; nearly all actives have a fitted effect of over 65% in size
#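 Per well, imaged GFP fluorescence of HEPG2 CAGA-GFP cells gives the signal; cells get compound, then TGF-beta (500 pg/mL final), 18 h at 37 degrees C; %Activity versus -TGF-beta and +DMSO controls.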
# Active calls of the source: *; i = inactive; ? = inconclusive; . = no result given; [ ] = remark or other dose. The call rests on the fitted dose curve; in most records, active means well fitted curve in the direction sought with a large enough effect; inconclusive means small, poorly fitted or top-dose-only effect, or another doubt; inactive means no such curve, though single readings can be large; an effect the other way counts as inactive or inconclusive. Potency means the concentration at half of the fitted maximal effect.
SMILES,ATXN2 expr inh,HepG2 tox,ATXN viability,VP16 counter,RORgamma inh,TGFb SMAD3 inh
COc1cc2c(cc1NC(=O)CCC(=O)O)oc1ccccc12,2%,-1%,i,2%,7%,1%
O=C(Nc1ccc(F)c(Cl)c1)C1CCCN1S(=O)(=O)c1ccc(F)cc1 (stereo not drawn),-23%,-31%,?,.,.,-21%
COc1ccc2c(c1)c(=O)c(C(=O)c1ccc(C)cc1)cn2Cc1ccccc1F,?,-34%,25µM*,.,.,?
COc1ccc(CN(Cc2ccco2)c2cnc(S(C)(=O)=O)nc2C(=O)Nc2ccc(C)c(C)c2)cc1,-5%,-4%,i,.,.,0%
Fc1ccc(NC(=S)N2CCN(C/C=C/c3ccccc3)CC2)c(F)c1,.,5%,i,?,-67%,?
CC1=NN(C(=O)c2ccc(Cn3nc(C)c([N+](=O)[O-])c3C)cc2)C(O)(C(F)(F)F)C1 (stereo not drawn),-17%,-42%,i,11µM*,11µM*,?
CC(C)(C)NC(=S)Nc1ccc(Nc2ccccc2)cc1,-14%,13µM*,?,7.1µM*,1.8µM*,?
COc1ccc2oc(=O)c(C(=O)Nc3cccc(C)c3)cc2c1,38%,11%,i,?,2.2µM*,91%
O=C(CCN1CCCCCC1)c1ccccc1,7%,-3%,i,-8%,-8%,0%
COC(=O)C1=C(C(=O)c2ccccc2)C(c2ccccc2)n2nnnc2N1 (stereo not drawn),?,-19%,20µM*,-19%[10 µM],34%,-1%
COc1cc(CCc2ccccc2)c(C(=O)O)c(O)c1C/C=C(/C)CCC=C(C)C,0%,14µM*,i,.,.,13µM*
Cc1ncc2c(c1CNC(=O)c1cncs1)CCN(C(=O)c1ccsc1)C2,.,.,i,.,.,.
Cc1ccc(-c2nc(N/N=C/c3ccncc3)c3ccccc3n2)cc1,-32%,-89%,i,0.28µM*,?,-19%
O=C(c1ccc(Cl)cc1)N(Cc1ccco1)Cc1ccco1,.,-8%,.,.,.,0%
CCOc1ccc(N(CC(=O)NC2CCCCC2)C(=O)CNC(=O)c2cccs2)cc1,-16%,-13%,i,4%,-7%,12%
Cc1nn(Cc2cccc(F)c2)c(C)c1NC(=O)c1ccc(COc2ccccc2Cl)cc1,3.2µM*,2%,?,?,29%,?
COc1cc(C(=O)Oc2ccccc2/C=N/NC(=O)c2ccc(C)c(Cl)c2)cc(OC)c1OC,?,-48%,?,?,5µM*,?
COCCN1CCN(C(=O)c2cnn(-c3nccc(-c4ccco4)n3)c2C2CC2)CC1,.,.,i,.,.,.
COc1cc(C)c(CN2C[C@H](Sc3nc4ccccc4[nH]3)C[C@H]2C(=O)N(C)C)cc1C,.,.,i,.,.,.
CC(=O)C[C@H]1c2cc(C(F)(F)F)ccc2S(=O)(=O)N1C1CCCCC1,-5%,-16%,i,.,.,11µM*
COc1ccc(-c2n[nH]c(=S)n2-c2ccc(Br)cc2)cc1OC,34%,-7%,?,?,20µM*,6%
CCN(Cc1ccccc1)S(=O)(=O)c1ccc(C(=O)N2CCN(c3nc4ccccc4s3)CC2)cc1,?,-40%,?,22µM*,?,-21%
OCCN1CCN(Cc2ccc3c(c2)CN(Cc2cnc(-c4ccccc4)s2)CCO3)CC1,.,.,i,.,.,.
CCn1cc(C2=NCC(C)O2)c2ccccc21 (stereo not drawn),-14%,-1%,i,?,18µM*,-7%
COc1cc(O)c(C(=O)/C=C/c2ccc(O)c(OC)c2)c(OC)c1,.,.,.,-12%,-13%,.
SMILES,ATXN2 expr inh,HepG2 tox,ATXN viability,VP16 counter,RORgamma inh,TGFb SMAD3 inh
C=C1C(=O)OC2C[C@@]3(C)CCCC(=C)[C@@H]3CC12 (stereo partly drawn),.,.,.,-29%,?,.
Cc1ccc(-n2c(=O)c3ccc(C(=O)NCc4ccccc4Cl)cc3n(CC(=O)Nc3ccc(C)cc3C)c2=O)cc1,2%,-21%,i,.,.,-4%
Cc1ccc(C(=O)Nc2nc(COc3ccccc3)cs2)s1,2%,-38%,i,-15%,10µM*,-13%
CCCc1nc(SCC(=O)Nc2nccs2)c2ccccc2n1,4%,-15%,i,-2%,1%,2%
CC(C)(C)NC(=O)C(c1ccncc1)N(C(=O)Cn1nnc(-c2ccc(F)cc2)n1)c1ccccc1F (stereo not drawn),-3%[11.3 µM],-16%,i,-27%,13µM*,2%
COc1ccccc1/C=C/C=N/n1c(-c2ccccn2)n[nH]c1=S,.,4%,i,2%,?,-9%
COc1ccc(OCc2n[nH]c(=S)o2)cc1,1%,8%,i,?,?,-2%
Cc1ccc2c(=O)c(C(=O)c3cccc(Cl)c3)cn(CC(=O)Nc3ccccc3C(F)(F)F)c2n1,8%,5%,i,.,.,4%
O=C(CCCc1nc(-c2ccc(Cl)cc2)no1)Nc1cccnc1,-23%,-3%,i,11µM*,16µM*,?
O=c1c2ccccc2cnn1CCOc1ccccc1,?,-44%,i,4µM*,4.5µM*,-1%
CC(C)Oc1ccccc1C1CC(=O)Nc2cc3c(cc21)OCO3 (stereo not drawn),-9%,-12%,?,13µM*,?,?
Brc1ccc(/C=N/Nc2ccc3ccccc3n2)cc1,72%,-43%,i,?,7.9µM*,-21%
COc1ccc(C2NN=C(c3c[nH]c4ccccc34)C2O)cc1 (stereo not drawn),.,-25%,i,-17%,37%,?
COc1cccc(CN2C(=O)NC(C)(C3CCN(Cc4ccc(C)o4)CC3)C2=O)c1OC (stereo not drawn),.,.,i,.,.,.
S=c1nc[nH]c2c1[nH]c1ccccc12,6%,6%,i,0%[0.365 µM],11µM*,-3%
CCOc1cc(/C=C2\SC(=N)N(c3nccs3)C2=O)ccc1OCCN1CCOCC1,22µM*,-24%,?,2.8µM*,0.56µM*,0%
N#Cc1ncc(Cc2ccccc2)nc1C#N,.,-1%,.,14µM*,19%[1.91 µM],?
COc1ccc(Cl)cc1NC(=O)c1c(NCc2cccnc2)sc2c1CCC(C)C2 (stereo not drawn),.,10µM*,.,.,.,8.9µM*
CCCCN(CC)CCCNC(=O)c1nn(-c2ccc(OC)cc2)c(=O)c2c1c1ccccc1n2C,3%,-1%,i,.,.,0%
CC(=O)Nc1ccc(NCc2cccs2)cc1,26%,-3%,i,?,14%,1%
O=C(NNc1nc2cc3c(cc2s1)OCCO3)c1ccccc1,46%[11.3 µM],-20%,i,-16%,4µM*,-1%
